From publication PMC7862700, “An all-to-all approach to the identification of sequence-specific readers for epigenetic DNA modifications on cytosine”

Legend:
Assay in all cases: DAPPL (digital affinity profiling via proximity ligation, sequencing); 10 mM Tris-HCl pH 7.5, 50 mM NaCl, 1 mM DTT, 4% glycerol, room temperature, 30 min; GST-TFs on glutathione beads, 16-mer random dsDNA library, 0.1% formaldehyde crosslink after washing; high values mean tight binding
FLI1 = molecular target: T1, FLI1 (Homo sapiens, UniProt Q01543 1-452); conditions: protein: recombinant; tags: N-terminal GST; dsDNA, one strand shown
T1 sequence: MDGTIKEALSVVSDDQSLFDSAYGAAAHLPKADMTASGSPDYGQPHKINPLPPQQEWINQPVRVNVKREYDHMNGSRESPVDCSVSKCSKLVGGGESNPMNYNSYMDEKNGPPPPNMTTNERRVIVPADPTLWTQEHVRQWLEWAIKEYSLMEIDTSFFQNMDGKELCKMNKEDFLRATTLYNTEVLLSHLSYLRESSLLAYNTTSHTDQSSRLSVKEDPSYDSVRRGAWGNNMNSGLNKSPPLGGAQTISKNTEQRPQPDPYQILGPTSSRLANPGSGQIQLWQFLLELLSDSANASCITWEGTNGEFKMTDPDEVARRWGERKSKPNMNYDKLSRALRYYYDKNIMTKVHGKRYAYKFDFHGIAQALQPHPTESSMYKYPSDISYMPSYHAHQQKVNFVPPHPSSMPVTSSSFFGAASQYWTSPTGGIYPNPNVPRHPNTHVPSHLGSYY
Outline: (§1)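 In yeast, human transcription factors were expressed with a GST fusion, then pulled down on glutathione beads and given DNA barcodes. Pooled with a tag-only sample, they were exposed to 200 nmole of a 16-mer random double-stranded DNA library (Tris/NaCl/DTT/glycerol buffer, room temperature, 30 min), washed, crosslinked with 0.1% formaldehyde, proximity-ligated using BsaI/T4 ligase for 1 h at 37 °C, PCR-amplified and read on an Illumina NextSeq500. Each hexamer's frequency of reads for a factor, divided by the matching frequency for the tag-only sample, gives the binding signal.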

ELK1 = molecular target: T2, ELK1 (Homo sapiens, UniProt P19419 1-428); conditions: protein: recombinant; tags: N-terminal GST; dsDNA, one strand shown
T2 sequence: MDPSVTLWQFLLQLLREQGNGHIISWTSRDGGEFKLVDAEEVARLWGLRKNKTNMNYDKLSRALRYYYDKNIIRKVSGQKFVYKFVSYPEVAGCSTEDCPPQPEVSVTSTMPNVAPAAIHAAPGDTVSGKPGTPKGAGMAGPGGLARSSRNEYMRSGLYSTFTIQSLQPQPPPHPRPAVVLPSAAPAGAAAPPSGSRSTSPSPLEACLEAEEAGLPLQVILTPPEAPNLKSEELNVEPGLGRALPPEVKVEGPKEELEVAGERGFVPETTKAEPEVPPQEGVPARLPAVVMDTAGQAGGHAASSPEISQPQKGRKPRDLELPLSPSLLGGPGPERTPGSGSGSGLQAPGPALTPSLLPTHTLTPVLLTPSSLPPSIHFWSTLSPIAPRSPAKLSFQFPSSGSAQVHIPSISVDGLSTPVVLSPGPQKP
Outline: as §1

GABPA = molecular target: T3, GABPA (Homo sapiens, UniProt Q06546 1-454); conditions: protein: recombinant; tags: N-terminal GST; dsDNA, one strand shown
T3 sequence: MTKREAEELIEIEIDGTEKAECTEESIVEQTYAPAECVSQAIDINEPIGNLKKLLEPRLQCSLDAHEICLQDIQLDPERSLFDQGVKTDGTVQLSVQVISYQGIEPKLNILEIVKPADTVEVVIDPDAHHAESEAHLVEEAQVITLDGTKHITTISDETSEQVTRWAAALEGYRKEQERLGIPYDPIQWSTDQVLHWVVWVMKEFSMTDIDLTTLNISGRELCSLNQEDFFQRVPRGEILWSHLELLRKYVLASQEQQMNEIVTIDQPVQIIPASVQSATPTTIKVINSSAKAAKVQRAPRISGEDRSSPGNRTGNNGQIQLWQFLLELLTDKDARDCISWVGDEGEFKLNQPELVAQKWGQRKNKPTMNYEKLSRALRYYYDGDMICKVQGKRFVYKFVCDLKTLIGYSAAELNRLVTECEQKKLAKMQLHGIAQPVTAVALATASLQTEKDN
Outline: as §1

ERG = molecular target: T4, ERG (Homo sapiens, UniProt P11308 1-479); conditions: protein: recombinant; tags: N-terminal GST; dsDNA, one strand shown
T4 sequence: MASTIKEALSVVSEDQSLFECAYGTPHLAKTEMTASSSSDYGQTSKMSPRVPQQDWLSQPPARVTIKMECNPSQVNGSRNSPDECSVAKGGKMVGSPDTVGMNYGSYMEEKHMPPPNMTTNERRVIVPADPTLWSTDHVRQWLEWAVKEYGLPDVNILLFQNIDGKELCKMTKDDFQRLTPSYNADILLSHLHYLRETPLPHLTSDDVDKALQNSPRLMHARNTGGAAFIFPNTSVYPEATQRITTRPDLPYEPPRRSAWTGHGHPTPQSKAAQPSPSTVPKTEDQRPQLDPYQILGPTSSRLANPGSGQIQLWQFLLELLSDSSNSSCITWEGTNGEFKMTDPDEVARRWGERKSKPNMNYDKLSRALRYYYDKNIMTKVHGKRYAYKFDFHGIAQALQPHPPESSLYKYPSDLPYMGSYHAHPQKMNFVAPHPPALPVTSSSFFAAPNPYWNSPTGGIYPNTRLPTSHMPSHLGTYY
Outline: as §1

ELF1 = ELF1 (Homo sapiens, UniProt P32519 1-619); conditions: protein: recombinant; tags: N-terminal GST; dsDNA, one strand shown
Sequence of ELF1 (P32519 whole entry): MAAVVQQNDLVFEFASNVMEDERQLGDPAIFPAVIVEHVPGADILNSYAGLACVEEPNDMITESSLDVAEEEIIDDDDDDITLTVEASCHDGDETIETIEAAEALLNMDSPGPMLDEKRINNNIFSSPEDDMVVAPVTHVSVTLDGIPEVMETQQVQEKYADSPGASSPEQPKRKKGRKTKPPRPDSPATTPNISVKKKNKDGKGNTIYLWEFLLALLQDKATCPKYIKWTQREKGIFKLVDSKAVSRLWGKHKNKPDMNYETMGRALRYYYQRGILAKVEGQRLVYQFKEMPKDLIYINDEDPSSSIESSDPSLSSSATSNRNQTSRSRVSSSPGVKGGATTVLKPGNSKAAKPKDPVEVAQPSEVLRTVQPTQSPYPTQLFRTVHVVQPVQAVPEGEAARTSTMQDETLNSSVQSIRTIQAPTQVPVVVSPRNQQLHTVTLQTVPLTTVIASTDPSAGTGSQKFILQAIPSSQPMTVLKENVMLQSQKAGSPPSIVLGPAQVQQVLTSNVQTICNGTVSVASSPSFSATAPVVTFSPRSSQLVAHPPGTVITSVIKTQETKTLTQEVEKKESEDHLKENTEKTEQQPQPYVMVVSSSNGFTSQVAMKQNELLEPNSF
Outline: as §1

EHF = molecular target: T5, EHF (Homo sapiens, UniProt Q9NZC4 1-300); conditions: protein: recombinant; tags: N-terminal GST; dsDNA, one strand shown
T5 sequence: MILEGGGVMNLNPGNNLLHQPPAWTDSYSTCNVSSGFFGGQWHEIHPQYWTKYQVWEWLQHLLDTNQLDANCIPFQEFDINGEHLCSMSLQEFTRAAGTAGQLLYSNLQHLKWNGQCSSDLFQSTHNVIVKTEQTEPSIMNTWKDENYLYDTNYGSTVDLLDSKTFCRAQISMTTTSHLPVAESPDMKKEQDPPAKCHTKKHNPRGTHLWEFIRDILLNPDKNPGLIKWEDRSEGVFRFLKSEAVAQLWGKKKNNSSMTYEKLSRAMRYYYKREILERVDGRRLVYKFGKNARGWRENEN
Outline: as §1

SPI1 = SPI1 (Homo sapiens, UniProt P17947 1-270); conditions: protein: recombinant; tags: N-terminal GST; dsDNA, one strand shown
Outline: as §1

SPIB = SPIB (Homo sapiens, UniProt Q01892 1-262); conditions: protein: recombinant; tags: N-terminal GST; dsDNA, one strand shown
Sequence of SPIB (Q01892 whole entry): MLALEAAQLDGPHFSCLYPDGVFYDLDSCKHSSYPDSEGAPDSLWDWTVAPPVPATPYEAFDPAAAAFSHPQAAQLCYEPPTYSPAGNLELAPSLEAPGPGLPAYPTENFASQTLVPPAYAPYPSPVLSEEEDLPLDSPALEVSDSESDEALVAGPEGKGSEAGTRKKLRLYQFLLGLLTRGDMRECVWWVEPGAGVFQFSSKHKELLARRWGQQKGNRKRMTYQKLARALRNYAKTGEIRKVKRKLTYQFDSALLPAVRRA
Outline: as §1

ELK3 = molecular target: T6, ELK3 (Homo sapiens, UniProt P41970 1-407); conditions: protein: recombinant; tags: N-terminal GST; dsDNA, one strand shown
T6 sequence: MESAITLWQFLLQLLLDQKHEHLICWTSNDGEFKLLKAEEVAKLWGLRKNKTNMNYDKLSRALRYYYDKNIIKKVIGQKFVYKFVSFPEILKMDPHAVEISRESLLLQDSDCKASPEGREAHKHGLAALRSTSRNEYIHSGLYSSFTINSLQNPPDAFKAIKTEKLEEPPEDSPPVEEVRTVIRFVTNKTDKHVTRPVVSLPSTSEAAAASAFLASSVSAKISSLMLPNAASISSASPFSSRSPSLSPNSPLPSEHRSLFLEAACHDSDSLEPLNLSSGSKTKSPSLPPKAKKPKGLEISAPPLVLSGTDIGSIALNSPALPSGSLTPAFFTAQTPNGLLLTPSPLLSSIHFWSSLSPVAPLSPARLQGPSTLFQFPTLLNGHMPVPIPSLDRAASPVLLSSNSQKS
Outline: as §1

FEV = molecular target: T7, FEV (Homo sapiens, UniProt Q99581 1-238); conditions: protein: recombinant; tags: N-terminal GST; dsDNA, one strand shown
T7 sequence: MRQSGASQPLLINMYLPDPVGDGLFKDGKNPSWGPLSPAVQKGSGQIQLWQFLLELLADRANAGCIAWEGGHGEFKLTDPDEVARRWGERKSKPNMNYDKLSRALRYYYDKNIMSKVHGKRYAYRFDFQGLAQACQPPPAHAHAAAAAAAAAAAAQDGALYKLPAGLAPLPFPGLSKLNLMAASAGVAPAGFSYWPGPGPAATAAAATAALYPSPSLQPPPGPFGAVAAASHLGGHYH
Outline: as §1

ETV5 = ETV5 (Homo sapiens, UniProt P41161 1-510); conditions: protein: recombinant; tags: N-terminal GST; dsDNA, one strand shown
Sequence of ETV5 (P41161 whole entry): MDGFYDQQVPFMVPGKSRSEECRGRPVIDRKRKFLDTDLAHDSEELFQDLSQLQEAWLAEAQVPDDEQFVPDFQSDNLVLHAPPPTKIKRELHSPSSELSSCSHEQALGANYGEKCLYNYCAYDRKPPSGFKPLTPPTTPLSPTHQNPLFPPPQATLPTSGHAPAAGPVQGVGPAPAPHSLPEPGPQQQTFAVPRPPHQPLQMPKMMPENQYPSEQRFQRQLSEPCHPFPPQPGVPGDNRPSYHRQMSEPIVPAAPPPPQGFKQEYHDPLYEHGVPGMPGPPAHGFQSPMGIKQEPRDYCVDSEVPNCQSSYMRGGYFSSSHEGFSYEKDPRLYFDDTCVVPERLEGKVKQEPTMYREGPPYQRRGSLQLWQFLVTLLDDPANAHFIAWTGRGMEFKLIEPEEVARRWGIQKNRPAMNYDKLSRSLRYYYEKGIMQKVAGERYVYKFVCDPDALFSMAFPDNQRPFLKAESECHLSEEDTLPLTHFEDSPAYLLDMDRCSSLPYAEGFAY
Outline: as §1

HSF1 = HSF1 (Homo sapiens, UniProt Q00613 1-529); conditions: protein: recombinant; tags: N-terminal GST; chain copies: 3; dsDNA, one strand shown
Sequence of HSF1 (Q00613 whole entry): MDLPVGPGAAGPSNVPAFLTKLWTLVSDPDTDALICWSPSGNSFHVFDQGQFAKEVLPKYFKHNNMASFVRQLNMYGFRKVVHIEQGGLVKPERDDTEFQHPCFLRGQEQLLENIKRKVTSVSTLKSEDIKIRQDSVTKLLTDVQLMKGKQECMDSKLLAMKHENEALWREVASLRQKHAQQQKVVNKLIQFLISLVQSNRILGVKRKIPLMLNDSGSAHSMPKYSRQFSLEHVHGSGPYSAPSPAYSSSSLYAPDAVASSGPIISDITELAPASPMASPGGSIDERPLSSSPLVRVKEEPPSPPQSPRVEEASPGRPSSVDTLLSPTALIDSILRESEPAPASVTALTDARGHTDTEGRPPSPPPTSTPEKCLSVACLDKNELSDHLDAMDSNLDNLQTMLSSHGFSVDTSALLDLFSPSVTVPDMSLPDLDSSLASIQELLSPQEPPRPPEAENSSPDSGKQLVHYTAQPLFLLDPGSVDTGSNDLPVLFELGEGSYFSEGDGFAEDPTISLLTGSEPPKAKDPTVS
Outline: as §1

SPIC = molecular target: T8, SPIC (Homo sapiens, UniProt Q8N5J4 1-248); conditions: protein: recombinant; tags: N-terminal GST; dsDNA, one strand shown
T8 sequence: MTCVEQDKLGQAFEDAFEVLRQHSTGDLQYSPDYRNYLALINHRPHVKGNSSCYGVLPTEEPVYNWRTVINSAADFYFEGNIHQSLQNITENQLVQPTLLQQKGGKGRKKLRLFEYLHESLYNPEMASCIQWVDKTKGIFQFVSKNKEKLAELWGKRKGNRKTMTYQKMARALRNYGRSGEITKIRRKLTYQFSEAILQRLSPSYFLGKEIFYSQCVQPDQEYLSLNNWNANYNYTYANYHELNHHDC
Outline: as §1

ELF4 = ELF4 (Homo sapiens, UniProt Q99607 1-663); conditions: protein: recombinant; tags: N-terminal GST; dsDNA, one strand shown
Sequence of ELF4 (Q99607 whole entry): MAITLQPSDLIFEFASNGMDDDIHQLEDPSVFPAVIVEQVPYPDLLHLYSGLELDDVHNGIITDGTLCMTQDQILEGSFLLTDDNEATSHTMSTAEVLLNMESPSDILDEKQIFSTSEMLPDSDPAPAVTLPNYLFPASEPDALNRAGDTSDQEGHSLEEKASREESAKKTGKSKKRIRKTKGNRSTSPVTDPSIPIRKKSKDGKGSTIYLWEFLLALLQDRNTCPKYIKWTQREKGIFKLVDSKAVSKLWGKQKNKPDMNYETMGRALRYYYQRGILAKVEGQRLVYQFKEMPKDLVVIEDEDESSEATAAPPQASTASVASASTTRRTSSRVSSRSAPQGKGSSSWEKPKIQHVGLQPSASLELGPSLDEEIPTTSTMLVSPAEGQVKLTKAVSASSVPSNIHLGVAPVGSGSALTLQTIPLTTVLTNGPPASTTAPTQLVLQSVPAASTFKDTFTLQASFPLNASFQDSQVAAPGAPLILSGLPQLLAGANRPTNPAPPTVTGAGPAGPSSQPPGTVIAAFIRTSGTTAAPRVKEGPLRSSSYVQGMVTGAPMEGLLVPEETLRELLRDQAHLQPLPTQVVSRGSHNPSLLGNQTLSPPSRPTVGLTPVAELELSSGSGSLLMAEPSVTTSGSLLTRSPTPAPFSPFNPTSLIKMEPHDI
Outline: as §1

ELK4 = molecular target: T9, ELK4 (Homo sapiens, UniProt P28324-2 1-405); conditions: protein: recombinant; tags: N-terminal GST; dsDNA, one strand shown
T9 sequence: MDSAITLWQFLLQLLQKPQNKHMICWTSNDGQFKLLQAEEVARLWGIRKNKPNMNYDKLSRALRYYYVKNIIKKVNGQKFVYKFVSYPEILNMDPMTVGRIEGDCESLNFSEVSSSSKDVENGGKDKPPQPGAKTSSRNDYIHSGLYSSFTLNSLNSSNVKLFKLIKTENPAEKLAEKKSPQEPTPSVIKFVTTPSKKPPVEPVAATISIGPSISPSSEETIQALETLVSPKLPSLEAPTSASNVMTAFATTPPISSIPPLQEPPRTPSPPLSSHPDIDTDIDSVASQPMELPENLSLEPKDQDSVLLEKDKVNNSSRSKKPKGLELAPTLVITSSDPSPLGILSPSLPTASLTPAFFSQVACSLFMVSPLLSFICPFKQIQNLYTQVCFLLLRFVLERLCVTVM
Outline: as §1

ETV2 = molecular target: T10, ETV2 (Homo sapiens, UniProt O00321 1-342); conditions: protein: recombinant; tags: N-terminal GST; dsDNA, one strand shown
T10 sequence: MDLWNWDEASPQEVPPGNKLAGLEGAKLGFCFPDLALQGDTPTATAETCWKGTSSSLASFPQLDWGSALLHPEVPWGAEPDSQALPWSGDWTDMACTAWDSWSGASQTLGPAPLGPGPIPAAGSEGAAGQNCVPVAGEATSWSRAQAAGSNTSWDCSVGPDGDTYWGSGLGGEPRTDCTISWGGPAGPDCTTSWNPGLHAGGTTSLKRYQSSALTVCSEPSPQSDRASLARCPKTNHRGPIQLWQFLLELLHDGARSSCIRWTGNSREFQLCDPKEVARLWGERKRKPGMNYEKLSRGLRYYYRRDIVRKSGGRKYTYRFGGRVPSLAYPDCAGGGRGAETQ
Outline: as §1

ELF3 = molecular target: T11, ELF3 (Homo sapiens, UniProt P78545 1-371); conditions: protein: recombinant; tags: N-terminal GST; dsDNA, one strand shown
T11 sequence: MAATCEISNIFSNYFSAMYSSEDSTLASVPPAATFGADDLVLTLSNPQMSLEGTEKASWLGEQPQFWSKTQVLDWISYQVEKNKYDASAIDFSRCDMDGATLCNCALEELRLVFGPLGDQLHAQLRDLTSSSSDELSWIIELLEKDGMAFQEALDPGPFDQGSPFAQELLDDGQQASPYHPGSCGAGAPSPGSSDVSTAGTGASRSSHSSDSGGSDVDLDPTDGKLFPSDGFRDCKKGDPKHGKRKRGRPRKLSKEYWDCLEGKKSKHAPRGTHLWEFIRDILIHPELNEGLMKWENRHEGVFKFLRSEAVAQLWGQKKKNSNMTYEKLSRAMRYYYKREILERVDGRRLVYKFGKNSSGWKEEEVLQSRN
Outline: as §1

CRX = CRX (Homo sapiens, UniProt O43186 1-299); conditions: protein: recombinant; tags: N-terminal GST; dsDNA, one strand shown
Sequence of CRX (O43186 whole entry): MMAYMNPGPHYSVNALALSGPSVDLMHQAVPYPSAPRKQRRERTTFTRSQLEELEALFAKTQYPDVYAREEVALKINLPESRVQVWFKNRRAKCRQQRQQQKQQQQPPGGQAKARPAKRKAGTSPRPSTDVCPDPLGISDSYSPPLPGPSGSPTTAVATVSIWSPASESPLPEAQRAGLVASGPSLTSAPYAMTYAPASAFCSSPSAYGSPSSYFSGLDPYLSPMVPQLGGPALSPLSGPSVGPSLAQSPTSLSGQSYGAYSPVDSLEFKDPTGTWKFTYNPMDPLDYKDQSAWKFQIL
Outline: as §1

ETV1 = ETV1 (Homo sapiens, UniProt P50549 1-477); conditions: protein: recombinant; tags: N-terminal GST; dsDNA, one strand shown
Sequence of ETV1 (P50549 whole entry): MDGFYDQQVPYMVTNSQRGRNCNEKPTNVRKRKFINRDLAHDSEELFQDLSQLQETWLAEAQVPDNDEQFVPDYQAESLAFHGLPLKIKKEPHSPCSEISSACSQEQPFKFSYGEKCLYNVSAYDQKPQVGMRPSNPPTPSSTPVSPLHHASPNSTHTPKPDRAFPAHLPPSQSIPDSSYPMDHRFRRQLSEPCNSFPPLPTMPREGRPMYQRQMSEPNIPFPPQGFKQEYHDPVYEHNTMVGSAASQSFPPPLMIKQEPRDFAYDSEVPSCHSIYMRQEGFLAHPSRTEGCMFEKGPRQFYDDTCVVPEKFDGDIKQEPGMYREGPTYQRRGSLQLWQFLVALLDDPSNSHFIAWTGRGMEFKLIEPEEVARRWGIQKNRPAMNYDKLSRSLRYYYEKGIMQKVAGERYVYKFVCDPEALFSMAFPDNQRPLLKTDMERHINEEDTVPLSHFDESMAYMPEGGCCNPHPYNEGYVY
Outline: as §1

CTCCGA
binding signal (FLI1): 1.35 fold enrichment (6-mer frequency, TF over GST control)
binding signal (ELK1): 1.42 fold enrichment (6-mer frequency, TF over GST control)
binding signal (GABPA): 1.45 fold enrichment (6-mer frequency, TF over GST control)
binding signal (ERG): 1.34 fold enrichment (6-mer frequency, TF over GST control)
binding signal (ELF1): 1.37 fold enrichment (6-mer frequency, TF over GST control)
binding signal (EHF): 1.39 fold enrichment (6-mer frequency, TF over GST control)
binding signal (SPI1): 1.44 fold enrichment (6-mer frequency, TF over GST control)
binding signal (SPIB): 1.52 fold enrichment (6-mer frequency, TF over GST control)
binding signal (ELK3): 1.33 fold enrichment (6-mer frequency, TF over GST control)
binding signal (FEV): 1.4 fold enrichment (6-mer frequency, TF over GST control)
binding signal (ETV5): 1.3 fold enrichment (6-mer frequency, TF over GST control)
binding signal (HSF1): 1.49 fold enrichment (6-mer frequency, TF over GST control)
binding signal (SPIC): 1.51 fold enrichment (6-mer frequency, TF over GST control)
binding signal (ELF4): 1.41 fold enrichment (6-mer frequency, TF over GST control)
binding signal (ELK4): 1.36 fold enrichment (6-mer frequency, TF over GST control)
binding signal (ETV2): 1.19 fold enrichment (6-mer frequency, TF over GST control)
binding signal (ELF3): 1.2 fold enrichment (6-mer frequency, TF over GST control)
binding signal (CRX): 1.3 fold enrichment (6-mer frequency, TF over GST control)
binding signal (ETV1): 1.24 fold enrichment (6-mer frequency, TF over GST control)
